28 compounds from ChEMBL document CHEMBL4513146, “CO-ADD screening of Karazin Kharkiv National University (Ukraine) compounds” can be followed below.

Measured potencies and affinities stand elsewhere.

In assay [1] the test system is Klebsiella pneumoniae. Particulars: Concentration 32 ug.mL-1;; ASSAY_TEST Inhibition of Bacterial Growth; detection method Absorption (OD600); MEDIA CAMHB; plate type 384well; NBS; CORNING #3640; time 18 hr.
Assay [2] has as its system Candida albicans. Particulars: Concentration 32 ug.mL-1; ASSAY_TEST Inhibition of Fungal Growth; detection method Absorption (OD530).
The test system of assay [3] is Cryptococcus neoformans. Particulars: Concentration 32 ug.mL-1; ASSAY_TEST Inhibition of Fungal Growth; detection method Resazurin; Absorption (OD600-OD570); plate type 384well; NBS; CORNING #3640. A general note: Alamar Blue is a resazurin reagent that responds to reducing activity.

For `O=C(CCc1nnc2c(N3CCCCC3)nc3ccccc3n12)NCCc1ccc(Cl)cc1`, the Inhibition in assay [1] is 17.22%; in assay [2], 2.39%; in assay [3] it was -25.04%.
For `COc1ccccc1CNC(=O)Cn1nc2c(N3CCSCC3)nccn2c1=O` the same measures were 3.04%, 3.29% and -6.25%.
Turning to `Cc1ccc(NC(=O)c2ccc3nnc(SCC(=O)Nc4ccc(F)cc4)n3c2)cc1`, the Inhibition is listed as 0.72% in assay [1], 4.31% in assay [2] and -5.93% in assay [3].
The corresponding values for `CCCCOc1ccc(-c2cc3c4nnc(SCC(=O)Nc5cccc(C(C)=O)c5)n4ccn3n2)cc1` are 9.96%, 5.2% and -6.36%.
The corresponding values for `O=C(Cn1nc2ccc(Sc3ccccc3)nn2c1=O)Nc1ccc(Cl)cc1` are 9.24%, 8.96% and -7.55%.
With `Cc1cccc(N(Cc2ccccc2F)S(=O)(=O)c2ccc3nncn3c2)c1`, the Inhibition in assay [1] was -1.12%; in assay [2] it was 0.03%; in assay [3] it was -7.87%.
For `Cc1cc(C)c(NC(=O)Cn2nc3ccc(-c4ccc(C)c(C)c4)nn3c2=O)c(C)c1` the same measures were -8.22%, 0.76% and -13.99%.
For `Cc1ccc(-c2nnc3c(=O)n(CC(=O)Nc4cc(C)cc(C)c4)c4ccccc4n23)cc1` the same measures were 11.28%, -1.05% and -21.63%.
For `Cc1nnc2c(S(=O)(=O)N(Cc3cccc(F)c3)c3cccc(F)c3)cccn12` the same measures were 14.45%, 2.41% and -6.64%.
`CCc1nnc2ccc(S(=O)(=O)N(Cc3cccc(OC)c3)c3ccc(F)cc3)cn12`: the Inhibition in assay [1] is 3.57%; in assay [2], 1.64%; in assay [3] it was -8.65%.
The corresponding values for `Cc1cccc(NC(=O)Cn2nc3ccc(-c4ccc(Cl)cc4)nn3c2=O)c1C` are 8.72%, 0.72% and -12.84%.
The corresponding values for `C=Cc1ccc(CN(c2ccc(F)c(F)c2)S(=O)(=O)c2cccn3cnnc23)cc1` are 8.42%, 2.5% and -8.63%.
For `C=Cc1ccc(Cn2nc3c(=O)n(-c4ccc(C)c(C)c4)ccn3c2=O)cc1` the same measures were 9.34%, 3.74% and -5.84%.
With `CCOC(=O)c1cccc(NC(=O)CSc2nc3ccccc3n3c(C(C)C)nnc23)c1`, the Inhibition in assay [1] is 16.4%; in assay [2], 0.96%; in assay [3] it was -15.16%.
Take `CCc1cccc(NC(=O)Cn2nc3nc(N4CCCCCC4)ccn3c2=O)c1`: the Inhibition is given as 14.42% in assay [1], 0.8% in assay [2] and -9.37% in assay [3].
The corresponding values for `COc1cc(NC(=O)C(C)Sc2nnc3c(=O)n(-c4ccccc4OC)ccn23)cc(OC)c1` (centres undefined) are 11.13%, 1.4% and -7.6%.
The corresponding values for `CCOc1ccc(NC(=O)Cn2nc3c(N4CCCC4)nccn3c2=O)cc1` are 9.68%, 0.82% and -8.38%.
For `Cc1ccc(-n2ccn3c(=O)n(Cc4ccccc4F)nc3c2=O)cc1C` the same measures were 7.33%, 0.26% and -12.8%.
In the case of `COC(=O)c1ccc(CN(c2ccc(F)cc2)S(=O)(=O)c2cccn3c(C)nnc23)o1`, the Inhibition in assay [1] is reported as 11.43%; in assay [2] it was 3.23%; in assay [3], -7.89%.
The corresponding values for `Cc1cc(C)c(C(=O)CSc2nnc3c(=O)n(-c4ccc(F)cc4)ccn23)cc1C` are 7.49%, 4.64% and -8.78%.
The corresponding values for `O=C(Cn1nc2c(Oc3ccccc3)nccn2c1=O)Nc1ccccc1C(F)(F)F` are 6.19%, 0.13% and -8.9%.
As for `CCc1nnc2c(SCC(=O)NCc3ccccc3Cl)nc3ccccc3n12`, the Inhibition is 8.04% in assay [1], 1.39% in assay [2] and -17.43% in assay [3].
The corresponding values for `CCc1cccc(NC(=O)Cn2c(=O)c3nnc(C(C)C)n3c3ccccc32)c1` are 9.33%, 1.02% and -21.01%.
The corresponding values for `Cc1ccc(-n2ccn3c(=O)n(Cc4ccc(F)cc4)nc3c2=O)cc1C` are 10.23%, 1.58% and -18.28%.
`CCOc1ccc(N(Cc2ccccc2)S(=O)(=O)c2ccc3nncn3c2)cc1`: the Inhibition in assay [1] is recorded as 6.93%; in assay [2], 2.75%; in assay [3], -0.95%.
Turning to `Cc1ccc(-n2ccn3c(=O)n(Cc4cccc(F)c4)nc3c2=O)cc1C`, the Inhibition in assay [1] is reported as 5.72%; in assay [2], 0.74%; in assay [3], -14.54%.
For `COc1cccc(Sc2nc3ccccc3n3c(=O)n(CC(=O)Nc4c(C)cc(C)cc4C)nc23)c1` the same measures were 4.89%, -0.39% and -17.68%.
The corresponding values for `COc1cccc(NC(=O)Cn2nc3c(N4CCCC4)nccn3c2=O)c1` are 8.57%, 2.47% and -12.87%.

In general, Inhibition refers to the relative decrease from the control value, in per cent.
